Screens: PubChem, National Center for Advancing Translational Sciences (NCATS)
Compounds with a hit are over-represented: about 21% of the library has one in this group of screens.
Pf growth 48h: inhibits P. falciparum growth in the first generation, 48 h | P. falciparum luciferase growth in erythrocytes, 48 h | Potency, µM (highest dose often 28.7 µM), hits mostly inhibitors | actives 5.9% (n = 310,000)
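In quantitative HTS format, infected erythrocytes bearing luciferase-reporter parasites were treated for a single generation at 37 C. Luminescence after adding detection reagent served as the growth measure.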
CHX counter: counter-screen for Shiga toxin inhibitors: cycloheximide protein synthesis inhibition | cell reporter, cycloheximide protein synthesis inhibition counterscreen | max response, % | actives 12% (n = 300,000) | AID 2314; in the data active means max response mostly above about 13%, no sharp cut-off; inactive means mostly below about 14%; further: read at 38.3 µM for the half of the compounds with a filed dose
SARS PLpro yeast: blocks SARS-CoV papain-like protease in a yeast assay; actives 0.19% (n = 330,000); S. cerevisiae expressing SARS-CoV PLpro, growth rescue; Potency, µM (highest dose often 32.9 µM), most hits filed as activators; calls by dose curve; further: nearly all actives have a fitted effect of over 55% in size
NS1 function inh: blocks influenza NS1 protein function; AID 2326; Potency, µM (series often up to 46.1 µM); actives 0.4% (n = 270,000); calls by dose curve; further: actives are rising curves; nearly all actives have a fitted effect of over 50% in size
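Growth recovery, yeast-based: influenza A NS1 expressed in S. cerevisiae causes slow growth, and suppressors are detected by OD600. The parent strain without NS1 is used as positive control.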
Shiga inhibitor: blocks Shiga toxin action in Vero cells; AID 2315; Vero cells, Shiga toxin protein synthesis inhibition reporter; inhibition, % at 38.7 µM; actives 9.2% (n = 290,000); in the data active means inhibition mostly above about 28%, no sharp cut-off; inactive means mostly below about 43%
Pf growth 96h: inhibits malaria parasite growth, 96 h; P. falciparum luciferase reporter growth, 96 h; Potency, µM (doses to about 28.7 µM), usual class: inhibitors; actives 6.9% (n = 320,000)
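Two-generation exposure (96 h) targets delayed-death phenotype. Reporter parasites carrying integrated firefly luciferase, in red cells at 2% hematocrit and 0.05% parasitemia final, kept at 37 C, 5% CO2; luminescence loss indicates inhibition.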
CLK4 cf ADPGlo: CLK4 (human) kinase inhibition, ADP-Glo confirmation | recombinant Clk4, RS peptide, ADP-Glo luminescence | actives 80% (n = 65) | shares compounds with Pf growth 48h | Potency, µM (doses to about 80 µM), most hits filed as inhibitors
Target sequence (Q9HAZ1 whole entry, looked up): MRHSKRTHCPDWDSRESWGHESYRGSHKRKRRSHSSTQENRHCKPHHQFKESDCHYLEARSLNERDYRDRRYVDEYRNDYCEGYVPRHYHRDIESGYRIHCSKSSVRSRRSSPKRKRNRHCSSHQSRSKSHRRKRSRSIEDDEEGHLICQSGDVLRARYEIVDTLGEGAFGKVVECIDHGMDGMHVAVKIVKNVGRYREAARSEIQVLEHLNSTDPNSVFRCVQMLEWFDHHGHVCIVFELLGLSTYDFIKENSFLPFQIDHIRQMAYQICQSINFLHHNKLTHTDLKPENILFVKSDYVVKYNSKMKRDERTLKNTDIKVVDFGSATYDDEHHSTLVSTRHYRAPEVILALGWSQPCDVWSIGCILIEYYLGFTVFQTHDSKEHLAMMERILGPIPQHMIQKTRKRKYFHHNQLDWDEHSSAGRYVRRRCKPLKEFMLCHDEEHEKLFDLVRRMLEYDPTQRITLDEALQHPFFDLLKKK
CLK4 ADP FP: CLK4 (human) inhibition, Transcreener FP confirmation. recombinant Clk4, ADP Transcreener FP, RS peptide. shares compounds with Pf growth 48h. Potency, µM (top dose mostly 80 µM), actives largely listed as inhibitors. actives 70% (n = 65)
A number is an active result; - = inactive; ? = inconclusive; . = not tested or not shown; [ ] = another dose, or the depositor's remark. Unless noted, the call rests on the fitted dose curve; in most records, active means well fitted curve in the direction sought with a large enough effect; inconclusive means small, poorly fitted or top-dose-only effect, or another doubt; inactive means no such curve, though single readings can be large; an effect the other way counts as inactive or inconclusive.

SMILES	Pf growth 48h	CHX counter	SARS PLpro yeast	NS1 function inh	Shiga inhibitor	Pf growth 96h	CLK4 cf ADPGlo	CLK4 ADP FP
Cc1cccc(CNc2ncnc3ccc(-c4cccnc4)cc23)c1	11.7µM	.	-	.	.	6.57µM	2.82µM	5.01µM
COc1cccc(-c2ccc3ncnc(NCc4ccc5c(c4)OCO5)c3c2)c1	9.28µM	.	-	.	.	7.38µM	1.26µM	2.24µM
Cc1cc(C)n2nc(CNS(=O)(=O)c3ccc(F)cc3)nc2n1	-	-	-	-	-	?	.	.
Cc1cccc(CNc2ncnc3ccc(-c4ccoc4)cc23)c1	14.7µM	.	-	.	.	8.28µM	0.251µM	0.282µM
COC(=O)N/N=C(\C)c1ccc(-n2ccnc2)cc1	-	-	-	.	-	-	.	.
COc1ccc(OCC(=O)NCCNC(=O)c2cccnc2)cc1	-	-	-	-	-	-	.	.
COc1ccc(Cl)cc1NC(=O)CN(C)C(=O)c1cc2c(s1)CCC(C)C2 (stereo not drawn)	?	.	-	.	.	?	.	.
Fc1cccc(CNc2ncnc3ccc(-c4ccoc4)cc23)c1	?	.	-	.	.	?	3.55µM	3.55µM
CC(=O)c1ccccc1NC(=O)COC(=O)CSCC(=O)Nc1cc(C)on1	-	.	-	.	.	-	.	.
Fc1cccc(CNc2ncnc3ccc(-c4cccc(Cl)c4)cc23)c1	6.57µM	.	-	.	.	2.94µM	7.08µM	12.6µM
CCOc1ccc(S(=O)(=O)NCc2cccnc2)c2ccccc12	-	-	-	-	-	-	.	.
CC1(C)CC(=O)C2=C(C1)N(Cc1ccccc1)C(=O)C2(NC(=O)C(C)(C)C)C(F)(F)F (stereo not drawn)	-	-	-	-	-	?	.	.
Cn1ccc2cc(-c3ccc4ncnc(NCc5ccc6c(c5)OCO6)c4c3)ccc21	13.1µM	.	-	.	.	?	?	-
Cc1cccc(CNc2ncnc3ccc(-c4ccc5c(ccn5C)c4)cc23)c1	3.29µM	.	-	.	.	1.85µM	?	?
Nc1nncn1C(=O)CCCOc1ccccc1	-	-	-	-	-	-	.	.
COc1ccc(C(=O)CSc2nc(C)cc(=O)[nH]2)cc1	-	-	-	-	-	?	.	.
CC1CCCCC1NCC(=O)NCc1ccc(F)cc1 (stereo not drawn)	-	-	-	.	-	-	.	.
COc1cccc(-c2ccc3ncnc(N(C)Cc4ccco4)c3c2)c1	?	.	-	.	.	14.7µM	0.355µM	0.447µM
Cc1cccc(CNc2ncnc3ccc(-c4cccc(C)c4)cc23)c1	13.1µM	.	-	.	.	3.7µM	14.1µM	?
Clc1cccc(-c2ccc3ncnc(NCc4ccc5c(c4)OCO5)c3c2)c1	6.57µM	.	-	.	.	1.47µM	?	?
c1nc(NCc2ccc3c(c2)OCO3)c2cc(-c3ccc4c(c3)OCCO4)ccc2n1	13.1µM	.	-	.	.	?	1.78µM	2.24µM
Cc1cc(Nc2n[nH]c(N)c2C#N)ccc1F	-	-	-	-	-	-	.	.
CCc1nnc(NC(=O)CSc2ccc(Cl)cc2)s1	-	-	?	-	-	?	.	.
COC(=O)C1CCN(Cc2cn(-c3ccccc3)nc2-c2ccc3c(c2)OCO3)CC1	?	-	-	-	-	?	.	.
c1cncc(CNc2ncnc3ccc(-c4ccoc4)cc23)c1	?	.	-	.	.	?	0.562µM	1µM
Cc1cccc(CNc2ncnc3ccc(-c4ccc5c(c4)OCCO5)cc23)c1	4.65µM	.	-	.	.	3.29µM	0.562µM	0.708µM
Cc1cc(OCC(=O)NNC(=O)CCc2ccccc2)ccc1Br	-	-	-	-	-	?	.	.
COc1ccc(C2(c3ccc(OC)cc3)NC(=O)NC2=O)cc1	-	-	-	-	-	-	.	.
c1cncc(CNc2ncnc3ccc(-c4ccc5c(c4)OCO5)cc23)c1	?	.	-	.	.	-	0.126µM	0.0891µM
COc1ccc(OC)c(-n2c(C)cc(C=O)c2C)c1	-[1.15 µM]	-	-	-	-	?	.	.
